Rab9 prom act – qHTS Assay for Rab9 Promoter Activators | Potency, µM (series often up to 9.22 µM), hits mostly activators | AID 485297, 2010 | Huh7 Rab9 promoter-luciferase reporter, luminescence, 24 h | 320,000 compounds, 2.8% hits; further: nearly all actives have a fitted effect of over 60% in size
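Cell-based reporter: Huh7 stable for Rab9 promoter-driven luciferase, plated in reduced-serum medium with 10% FBS at 1500 cells/well, compound-treated 24 h at 37 °C, luminescence read after 10 min reagent.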
SMN2 splice up – qHTS Assay for Enhancers of SMN2 Splice Variant Expression. 210,000 compounds, 2.8% hits. Potency, µM (highest dose often 46.1 µM), actives largely listed as activators. HEK293 SMN2-luciferase splicing reporter, luminescence, 30-36 h; further: nearly all actives have a fitted effect of over 55% in size
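qHTS luciferase splicing reporter: luminescence rises when SMN2 exon 7 is included in transfected HEK293 cells. Compound exposure lasted 30-36 h at 37C, with 4.5 mM final sodium butyrate as control, followed by a ONE-Glo read.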
KinaseGlo FLuc – Counterscreen for Luciferase (Kinase-Glo TM) Inhibition | 200,000 compounds, 0.28% hits | Luciferin 4-monooxygenase (Photuris pensylvanica), Q27757 | Potency, µM (doses to about 38.3 µM), hits mostly inhibitors | AID 1379, 2008 | Kinase-Glo luciferase, ATP luminescence, 8 min; further: nearly all actives have a fitted effect of over 60% in size
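Compound is pinned into ATP-containing buffer (10 uM ATP, imidazole pH 7.2, 7 mM MgCl2). Kinase-Glo luciferase reagent is then added. Light output is recorded following an 8-min room-temperature incubation.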
NPC1 promoter act – qHTS Assay for NPC1 Promoter Activators; 320,000 compounds, 2.4% hits; Potency, µM (top dose mostly 9.22 µM), hits mostly activators; Huh7 NPC1 promoter luciferase reporter, 24 h; AID 485313, 2010; further: nearly all actives have a fitted effect of over 60% in size
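NPC1 promoter–luciferase Huh7 cells; 24 h compound; luminescence.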
ELG1 genotox – qHTS screen for small molecules that induce genotoxicity in human embryonic kidney (HEK293T) cells expressing luciferase-tagged ELG1; Potency, µM (top dose mostly 46 µM), hits mostly activators; HEK293T ELG1-luciferase reporter, luminescence, 16 h; 330,000 compounds, 1.3% hits; further: nearly all actives have a fitted effect of over 60% in size
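Luminescence read-out: rising ELG1-luciferase signal, reflecting elevated ELG1 protein under genetic stress, flags genotoxic compounds. Cells were treated for 16 hr at 37 °C before ONE-Glo detection.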
FLuc counter – qHTS profiling assay for firefly luciferase inhibitor/activator using purifed enzyme and Km concentrations of substrates (counterscreen for miR-21 project); Luciferin 4-monooxygenase (Photinus pyralis), P08659; purified FLuc, Km substrates, luminescence inhibition; 360,000 compounds, 6.9% hits; AID 588342, 2011; Potency, µM (series often up to 57.5 µM), actives largely listed as inhibitors; further: nearly all actives have a fitted effect of over 55% in size
Target sequence (P08659 whole entry, looked up): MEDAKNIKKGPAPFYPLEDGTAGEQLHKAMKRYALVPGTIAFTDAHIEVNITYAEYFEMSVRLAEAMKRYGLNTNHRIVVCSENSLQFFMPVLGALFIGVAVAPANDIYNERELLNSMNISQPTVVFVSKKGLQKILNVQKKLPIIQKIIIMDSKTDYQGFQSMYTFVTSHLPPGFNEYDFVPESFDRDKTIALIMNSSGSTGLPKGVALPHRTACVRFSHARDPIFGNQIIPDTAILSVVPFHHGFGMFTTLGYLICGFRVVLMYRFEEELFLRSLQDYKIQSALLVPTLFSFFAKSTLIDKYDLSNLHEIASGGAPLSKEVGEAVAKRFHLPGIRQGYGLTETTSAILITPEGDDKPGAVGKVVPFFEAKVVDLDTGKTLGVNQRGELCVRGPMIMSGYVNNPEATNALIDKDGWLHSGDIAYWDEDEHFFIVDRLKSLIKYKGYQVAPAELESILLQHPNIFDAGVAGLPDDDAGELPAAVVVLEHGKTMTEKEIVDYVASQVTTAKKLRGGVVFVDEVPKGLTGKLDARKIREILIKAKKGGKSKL
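Biochemical qHTS of compounds, final roughly 60 µM downward over six points, against 10 nM purified firefly luciferase using Km concentrations of substrates (10 uM D-luciferin, 10 uM ATP) in Tris acetate pH 7.5 buffer; luminescence output.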
Large screens that a line does not name were inactive. In the library only some 7.4% were active in any assay of this set; here they are far more common. The call rests on the fitted dose curve; in most records, active means well fitted curve in the direction sought with a large enough effect; inconclusive means small, poorly fitted or top-dose-only effect, or another doubt; inactive means no such curve, though single readings can be large; an effect the other way counts as inactive or inconclusive.

COc1ccc(/C=C2\Oc3cc(OCC(=O)N4CCC(C(=O)O)CC4)ccc3C2=O)c(OC)c1	FLuc counter 6.75µM (no result: SMN2 splice up, KinaseGlo FLuc)
O=C(c1cn(-c2ccccc2)nc1-c1ccccc1)N1CCN(c2ccccn2)CC1	FLuc counter 11µM
COC(=O)c1c(C)[nH]c(C(=O)/C=C/c2cccc(Cl)c2)c1C	Rab9 prom act inconclusive, SMN2 splice up inconclusive, NPC1 promoter act inconclusive, ELG1 genotox inconclusive, FLuc counter inconclusive
O=C(N/N=C/c1cccc([N+](=O)[O-])c1)c1cc2c(ccc3ccccc32)o1	NPC1 promoter act inconclusive
COc1ccc(NC(=O)c2ccccc2Oc2ccccc2)cc1	none (no result: SMN2 splice up, KinaseGlo FLuc)
O=S(=O)(NCc1cccc(Br)c1)c1ccc(-c2cc(C(F)(F)F)on2)s1	none (no result: Rab9 prom act, SMN2 splice up, KinaseGlo FLuc, NPC1 promoter act, ELG1 genotox)
Cn1c(=O)[nH]c(=O)c2c1nc(SCCC(=O)O)n2Cc1cccc(Br)c1	none (no result: SMN2 splice up, KinaseGlo FLuc)
CN1/C(=C\C(=O)c2cccs2)Sc2ccccc21	Rab9 prom act 3.55µM, NPC1 promoter act inconclusive, ELG1 genotox inconclusive, FLuc counter 1.51µM (no result: SMN2 splice up, KinaseGlo FLuc)
Cc1ccc2c(c1)COc1c3ccc(C(=O)O)cc3nn1-2	Rab9 prom act inconclusive, FLuc counter 1.35µM (no result: SMN2 splice up, KinaseGlo FLuc)
COc1ccc(NS(=O)(=O)c2cccc(C(=O)N/N=C/c3ccc4c(c3)OCCO4)c2)cc1	none
CC(=O)Nc1ccc(NC(=O)c2cccc3ccccc23)cc1	none (no result: SMN2 splice up, KinaseGlo FLuc)
C[C@H]1Cc2c(COc3ccccc3)nc3c(c2CO1)CN(S(=O)(=O)c1ccc(C#N)cc1)CC3	none (no result: Rab9 prom act, NPC1 promoter act, ELG1 genotox, FLuc counter)
c1ccc(NCC2OCc3ccccc3CO2)cc1	Rab9 prom act 2.5µM, SMN2 splice up 16µM, NPC1 promoter act 4µM, ELG1 genotox inconclusive, FLuc counter 24µM
Clc1ccc(-c2cn3ncsc3n2)cc1	FLuc counter 12µM (no result: Rab9 prom act, KinaseGlo FLuc, NPC1 promoter act, ELG1 genotox)
Cc1cc(Br)cc(/C=N/NC(=O)c2ccc3c(c2)OCO3)c1O	FLuc counter inconclusive (no result: SMN2 splice up, KinaseGlo FLuc)
O=c1[nH][nH]cc1C=Nc1cc(Cl)ccc1O	none
Cc1ccc(C(=O)Cn2nnc3ccccc32)cc1	Rab9 prom act 1.58µM, SMN2 splice up inconclusive, NPC1 promoter act 1.41µM, ELG1 genotox inconclusive, FLuc counter 5.36µM
O=C(CN1C(=O)CC(c2ccco2)Sc2ccccc21)Nc1ccc(OC(F)(F)F)cc1 (configuration not stated)	none (no result: Rab9 prom act, KinaseGlo FLuc, NPC1 promoter act, ELG1 genotox)
c1ccc2c(-c3nc(-c4ccncc4)no3)cccc2c1	Rab9 prom act inconclusive, SMN2 splice up inconclusive, NPC1 promoter act inconclusive, ELG1 genotox inconclusive, FLuc counter 10.7µM
Cc1cc(/C=C2\SC(=S)NC2=O)c(C)n1C1CC1	Rab9 prom act inconclusive, NPC1 promoter act inconclusive, FLuc counter 6.7µM
Cc1ccc(S(=O)(=O)N(CC(=O)O)c2ccc(Cl)cc2)cc1	none (no result: Rab9 prom act, SMN2 splice up, NPC1 promoter act, ELG1 genotox, FLuc counter)
CCn1c(SCC(=O)Nc2ccccc2Cl)nnc1C1CC1	none (no result: SMN2 splice up, KinaseGlo FLuc)
Fc1ccc(Nc2ccc3ccccc3n2)c(F)c1	Rab9 prom act 0.13µM, SMN2 splice up 5µM, KinaseGlo FLuc inconclusive, NPC1 promoter act 0.4µM, ELG1 genotox 0.82µM, FLuc counter 0.76µM
Cc1cc(C(=O)COC(=O)c2ccc([N+](=O)[O-])o2)c(C)n1CC1CCCO1 (configuration not stated)	FLuc counter 11µM
O=C(NC1=NCCS1)c1cc(-c2cccc(Br)c2)nc2ccccc12	FLuc counter 11µM
O=C(COc1ccccc1F)Nc1ccccc1C(=O)OCc1cc(=O)n2nc(C3CC3)sc2n1	none (no result: Rab9 prom act, SMN2 splice up, KinaseGlo FLuc, NPC1 promoter act, ELG1 genotox)
Cc1cccc(CN2C(=O)c3ccccc3Sc3ccc(C(=O)NC4CCCCC4)cc32)c1	none (no result: Rab9 prom act, SMN2 splice up, KinaseGlo FLuc, NPC1 promoter act, ELG1 genotox)
Fc1ccc(Nc2c3c(nc4nncn24)CCC3)cc1	none (no result: Rab9 prom act, KinaseGlo FLuc, NPC1 promoter act, ELG1 genotox)
Cc1nc2sc(-c3ccccc3)cc2c(=O)n1-n1cccc1	Rab9 prom act 1.6µM, NPC1 promoter act 1.3µM, ELG1 genotox inconclusive, FLuc counter 7.6µM (no result: SMN2 splice up, KinaseGlo FLuc)
COc1ccc(C(=O)Nc2cccc(-c3cn4ccsc4n3)c2)c(OC)c1	FLuc counter 2.69µM (no result: Rab9 prom act, SMN2 splice up, KinaseGlo FLuc, NPC1 promoter act, ELG1 genotox)

Screens deposited in PubChem BioAssay by National Center for Advancing Translational Sciences (NCATS).
